CYP2C19 act = human CYP2C19 activators, primary screen, biochemical, luminescence; recombinant CYP2C19, luciferin-H EGE luminescence; active compounds read high; 0 = fully inhibited enzyme, 1 = untreated enzyme; activation factor at 5 µM; 96,000 tested, under 10 active; AID 1025, 2008;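 active = activation factor of at least 2 at 5 µM in the primary screen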
CYP2C9 inhib = blockers of cytochrome P450 2C9 activity – biochemical, luminescence, ADME assay, primary screen | P11712 | CYP2C9 Supersomes, luciferin-H conversion | inhibition, % at 5 µM | 20% of 96,000 active | AID 777, 2007;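 active = blocking of liver enzyme CYP2C9 beyond about 50% at 5 µM, limit read from the data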
CYP2C9 act = human CYP2C9 activators, primary screen, biochemical, luminescence | Cytochrome P450 2C9 (Homo sapiens), P11712 | recombinant CYP2C9, luciferin-H conversion; active compounds read high; factor 1 = untreated enzyme, 0 = blocked | activation factor at 5 µM | 1.4% of 96,000 active;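 active = activation factor of 2 or more for CYP2C9 at a 5 µM dose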
EphB4 antag = EphB4-ephrin-B2 interaction antagonists, primary screen, biochemical, TNYL-RAW peptide probe, fluorescence polarization; Ephrin type-B receptor 4 (Homo sapiens), P54760; AID 720, 2007; inhibition, % at 7 µM; 0.15% of 97,000 active; EphB4 LBD / TNYL-RAW-Alexa532 peptide;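 active = inhibition above the screen-wide mean inhibition plus 3 SD, cut at about 15% in these data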
CYP2C19 inhib = blockers of cytochrome P450 2C19 activity – biochemical, luminescence, ADME assay, primary screen | P33261 | CYP2C19 Supersomes, luciferin-H EGE luminescence, 30 min | inhibition, % at 5 µM | 21% of 96,000 active | AID 778, 2007;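 active = CYP2C19 inhibition above a set limit at 5 µM in the primary screen, cut at about 50% in these data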
A number is an active result; i = inactive; nt = not tested or not shown. Only some compounds are listed: those with a hit (about 27% of all), similar ones and a draw of the others.

SMILES	CYP2C19 act	CYP2C9 inhib	CYP2C9 act	EphB4 antag	CYP2C19 inhib
COc1cc(CNCCO)cc(Br)c1OCc1cccs1	i	i	i	i	i
CCOC(=O)N1CCN(Cc2nc(N)nc(Nc3ccc(OCC)cc3)n2)CC1	i	i	i	i	i
O=C(Cn1cnc2ccc(Cl)cc2c1=O)c1cccs1	i	i	i	i	53.9
CC(C)c1nc(NCCN2CCOCC2)c(C#N)c2c1COC(C)(C)C2	i	i	i	i	i
Cc1ccc(C2CC(=O)c3cnc(N4CCN(c5ccccc5)CC4)nc3C2)cc1 (configuration not stated)	i	54	i	i	i
C#CCSc1nnc(-c2sc(-c3ccccc3)nc2C)n1C	i	i	i	i	87.4
COc1ccc(OC)c(S(=O)(=O)N2c3cc(F)ccc3CCC2C)c1 (configuration not stated)	i	61	i	i	88
Cc1ccc(NCc2nnc(SCC(=O)c3ccccc3)n2Cc2ccco2)c(C)c1	i	81	i	i	84
S=C(NCCSCc1c(Cl)cccc1Cl)Nc1ccccc1	i	i	i	i	i
CCc1ccccc1NC(=O)c1ccc(CN2CCC(Cc3ccccc3)CC2)cc1	i	i	i	i	56
Cc1cc(=O)n2[nH]c(-c3ccccc3Cl)cc2n1	nt	nt	nt	i	nt
COc1ccc(NC(=O)CN(c2ccc(C)cc2)S(=O)(=O)c2c(C)nn(C)c2C)cc1OC	i	i	i	i	i
CS(=O)(=O)Nc1ccccc1C(=O)Nc1cc(Cl)cc(Cl)c1	i	i	i	i	i
Cn1c(=O)n(CCOc2ccccc2Cl)c2ccccc21	i	86	i	i	96
O=[N+]([O-])c1ccc(N2CCN(C(=S)NC3CCCCC3)CC2)cc1	i	i	i	i	i
O=C(CSc1nnc(-c2ccccn2)n1Cc1ccccc1)NC1CCCC1	i	i	i	16	i
c1ccc(-c2csc3nnc(SCc4ccc5c(c4)OCO5)n23)cc1	i	91.8	i	i	92.2
Cc1cc(C)cc(Oc2ccc(C(F)(F)F)cc2C#N)c1	i	52	i	i	58
O=C(CC(NS(=O)(=O)c1ccc(Cl)cc1)c1ccco1)N1CCc2ccccc21 (configuration not stated)	i	i	i	i	i
C/C(=N\NC(=S)NCCc1ccccc1)c1ccc(C)cc1	nt	nt	nt	i	nt
COC(=O)CNC(c1ccccc1)c1cc(C)ccc1NC(=O)CNC(=O)OCc1ccccc1 (configuration not stated)	i	94	i	i	82
Cc1ccc(C(=O)/C=C/Nc2ccccn2)cc1	nt	nt	nt	i	nt
CCC(=O)N1CCc2cc(S(=O)(=O)NCCC(=O)N3CCN(Cc4ccccc4)CC3)ccc21	i	i	i	i	i
CC(C)CCNC(=O)C1CCN(c2nc3ccccc3o2)CC1	i	i	i	i	i
N#Cc1cc(-c2ccccc2)nnc1Sc1ccc(Cl)cc1	i	i	i	i	i
SMILES	CYP2C19 act	CYP2C9 inhib	CYP2C9 act	EphB4 antag	CYP2C19 inhib
Nc1[nH]nc2nc(N3CCOCC3)nc(-c3ccccc3)c12	i	i	i	i	i
O=C(Cn1ncc2c1-c1ccccc1OC2)N1CCN(Cc2ccc3c(c2)OCO3)CC1	i	68.4	i	i	i
COc1ccc(-c2nnc3sc(-c4ccccn4)nn23)cc1	i	57	i	nt	i
Cc1ccc(C(=O)n2nnc3ccccc32)cc1	nt	nt	nt	i	nt
CC1(C(=O)NC23CC4CC(CC(C4)C2)C3)CC1(Cl)Cl (configuration not stated)	i	i	i	i	i
CO/N=C/NC(=O)NOCc1c(Cl)cccc1Cl	i	i	i	i	i
CSc1nc2ccccc2n1Cc1c(Cl)cccc1Cl	i	56.2	i	i	51.7
Cc1c(C(=O)OCCOc2ccccc2)[nH]c2c1C(=O)CCC2	i	91.0	i	i	91.0

High-throughput results (PubChem)
